# Source: PubChem BioAssay
# HCMV inh: qHTS Assay for inhibitors of the human cytomegalovirus (HCMV) | HFF cells, HCMV-luciferase reporter, 72 h; active compounds read low | activity change, negative = inhibition, % at 57.5 µM | 410,000 tested, 4.5% active; in the data active = activity change below about -60%; inconclusive = no clear call, values can overlap the other calls; inactive = above about -39%
#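 After 16 h attachment at 37C, HFF cells received test compound and HCMV-luciferase (1 PFU/cell); reporter luminescence read 72 h later, data normalized against buffer-only and known inhibitor Salinomycin.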
# FMDV inh: High Throughput Screening for Foot and Mouth Disease Virus Antivirals | 410,000 tested, 1.2% active | FMDV antiviral cell-based qHTS | Potency, µM (highest dose often 57.9 µM), for inactives: at the top dose activity change, negative = inhibition, hits mostly inhibitors; calls by dose curve; tested in HEK293T cells; also: read-out not given here; potency is read from the fitted curve at half-maximal effect; nearly all actives have a fitted effect of over 45% in size
# MARV entry inh: qHTS for inhibitors of binding or entry into cells for Marburg Virus. Marburg virus pseudotyped entry inhibition, cell reporter. Potency, µM (series often up to 37.8 µM), without a hit: top-dose activity change, negative = inhibition, hits mostly inhibitors. 300,000 tested, 1.8% active; calls by dose curve; tested in HEK293 cells; also: potency is read from the fitted curve at half-maximal effect
# Lassa entry inh: qHTS for Inhibitors of binding or entry into cells for Lassa Virus. Potency, µM (highest dose often 37.9 µM), inactives show at the highest dose activity change, negative = inhibition, actives largely listed as inhibitors. AID 540256, 2011. 300,000 tested, 1.2% active. Lassa virus pseudotype entry inhibition, cell reporter; calls by dose curve; tested in HEK293 cells; also: potency is read from the fitted curve at half-maximal effect; nearly all actives have a fitted effect of over 50% in size
# * marks the source's active call; other numbers are inactive results; ? = inconclusive; · = no result shown; ! = a repeat was not active; [ ] = another dose, or the depositor's remark. The list is not random: actives were taken first. Their share in the collection is about 6.2%. % is scaled to controls: 0 for no effect and ±100 for the full control effect.
SMILES,HCMV inh,FMDV inh,MARV entry inh,Lassa entry inh
CN1/C(=C\C=[N+](C)c2ccccc2)C(C)(C)c2ccccc21,-95*,·,?,4.6µM*
Cc1cc2c(cc1C)N(C(=O)CCl)CC(=O)N2,·,40µM*,·,·
CCOC(=O)c1c(NC(=O)c2ccc(C)cc2)sc2c1CCCCC2,30,-22%,·,0%[46.1 µM]
O=C(Nc1ccc(C(F)(F)F)cc1)c1cccn(Cc2ccc3c(c2)OC(F)(F)O3)c1=O,-98*,?,?,-12%
C=CCN=C1NN=C(c2ccc3c(c2)OCCO3)CS1,-33,8.9µM*,0.92µM*,0.46µM*
CC(C)(c1ccccc1)c1ccc(OCC(O)CNC2CCN(Cc3ccccc3)CC2)cc1 (stereo not given),-113*,?,?,·
CC(C)=CCC/C(C)=C/C=N/NC(=O)c1ccc([N+](=O)[O-])cc1,-32,7%,1%,-1%
CCC1CCCCN1CCCNC(=O)c1ccc2c(c1)N(Cc1ccc(Cl)cc1)C(=O)c1ccccc1S2(=O)=O (stereo not given),-106*,-14%,?,?
O=C(CCCC(=O)NCc1ccc(F)cc1)NCc1ccc(F)cc1,-29,35µM*,1%[46.1 µM],27%
CN(C)CCC(=O)N1c2ccccc2Sc2ccc(C(F)(F)F)cc21,-5,-16%,·,·
Cc1ccc2nc(NC(=O)c3cccs3)sc2c1,14,-37%,3.2µM*,2.5µM*
COc1ccc(N2CCN(C(=O)COc3ccc4ccccc4c3)CC2)cc1,-7,-18%,15%,-1%
COc1ccc(OC)c(NS(=O)(=O)c2ccc(N3CCCC3=O)cc2)c1,-73*,-16%,?,?
COc1ccccc1C(=O)NC(=O)Nc1cccc(Cl)c1,370,17%,·,·
O=C(CNC(=O)N1CC(=O)Nc2ccccc21)NCc1ccc(Cl)cc1,-25,-1%,·,·
O=C(CCS(=O)(=O)c1ccc(Br)s1)Nc1cc(C(F)(F)F)cc(C(F)(F)F)c1,-90*,?,?,-1%[46.1 µM]
Cc1ccc(NC(=O)C2CC(O)CN2C(=O)OCc2ccccc2)cc1C (stereo not given),22,-9%,·,·
O=C(Nc1ccc(S(=O)(=O)N2CCOCC2)cc1)c1cc(-c2ccccc2O)n[nH]1,?,0%,·,·
COCCCN(C(C)=O)c1nc(-c2ccc(OC)cc2)cs1,84,-8%,?,10µM*
Cn1c(NCCN(CCO)CCCc2ccc([N+](=O)[O-])cc2)cc(=O)n(C)c1=O,?,-23%,·,·
Cc1ccc(S(=O)(=O)Nc2cccc(-c3cn4ccsc4n3)c2)cc1,?,80%,?,4.5µM*
O=C(CCc1c[nH]c2ccccc12)Nc1ncccc1O,-6,8%,6%[46.1 µM],16%[46.1 µM]
O=C(CN1C(=O)/C(=C/c2ccccc2F)Sc2ccccc21)NCCCN1CCOCC1,?,-15%,·,·
Cc1c(/C=N\NC(=O)C2COc3ccccc3O2)c2ccccc2n1C (stereo not given),-86*,-2%,-20%,?
O=C(NC1CCCCC1)C(c1ccco1)N(C(=O)c1csnn1)c1ccccc1 (stereo not given),1,15%,4%[46.1 µM],-6%[46.1 µM]
SMILES,HCMV inh,FMDV inh,MARV entry inh,Lassa entry inh
C/C(=N\N1CCN(C2c3ccccc3-c3ccccc32)CC1)c1ccncc1,-35,13µM*,8%,15%
CC1CCC(NC(=O)c2ccc(CS(=O)(=O)c3ccc(Cl)cc3)o2)CC1 (stereo not given),-7,32µM*,·,?
C[n+]1c(-c2ccccc2)c2cc(N)ccc2c2ccc(N)cc21,-100*,?,·,·
COCCCNCCOCCOc1ccc(Cl)cc1C(C)(C)C,?,-25%,5.8µM*,?
Cc1ccc(OCC(=O)Nc2ccc(C)c(S(=O)(=O)N3CCCCC3)c2)c([N+](=O)[O-])n1,-19,?,1.1µM*,?
COc1ccc(NC(=O)c2ccc(S(=O)(=O)N(C)c3ccccc3)cc2)cn1,-62*,18µM*,·,·
COc1ccc(C(=O)CCN2CCCCCC2)cc1,14,-19%,-4%,-24%
Oc1ccc(-c2csc(NCc3ccco3)n2)cc1,47,77%,-21%,?
CCc1nc(N[C@@H](Cc2c[nH]c3ccccc23)C(=O)O)c2oc3ccccc3c2n1,35,12%,?,8%
CC12CCC(=O)N1C(C(=O)NCCN1C(=O)S/C(=C\c3ccccc3Cl)C1=O)CS2 (stereo not given),14,-24%,·,·
CNc1ccc(Br)cc(C(=O)/C=C/c2ccc3c(c2)OCO3)c1=O,-3,?,-32%,?
Cc1cc(C(=O)C(C)OC(=O)c2ccc(NC(=O)CC#N)cc2)c(C)n1-c1ccc(OC(F)F)cc1 (stereo not given),?,0%,?,14µM*
COc1c(S(=O)(=O)N2CCCCC2)ccc2c(S(=O)(=O)N3CCCCC3)cccc12,-85*,17%,-16%,-30%
CN1CCN(C2Cc3ccccc3Sc3cc(C(F)(F)F)ccc32)CC1 (stereo not given),-109*,12%,?,?
Cc1csc2c(N3CCN(C(=O)NC(C)(C)C)CC3)ncnc12,-37,-28%,7%[46.1 µM],-15%
CS(=O)(=O)N(Cc1ccccc1)c1ccc(C(=O)N2CCN(c3cccc(Cl)c3)CC2)cc1,-29,?,13µM*,?
O=C1c2cccnc2-c2ncccc21,-24,1%,2%,3%
CC1(C(=O)NS(=O)(=O)c2ccc(Cl)cc2)CCN1C(=O)CCc1ccc(Cl)cc1Cl (stereo not given),33,-3%,·,·
COc1cc(SC)ccc1C(=O)Nc1ccc(Cl)cn1,-75*,10µM*,1.1µM*,?
CCOC(=O)C1=CC[C@@H](c2ccco2)N(S(=O)(=O)c2ccc(C)cc2)[C@H]1C(=O)OCC,1,78%,·,·
Cc1csc2c(N3CCN(C(=O)c4ccc(C(C)(C)C)cc4)CC3)ncnc12,-63*,-21%,·,·
CC(Nc1ncnc2nc[nH]c12)c1ccccc1 (stereo not given),?,0%,-4%,-8%
Cc1cc(C(=O)Cn2nc(C(=O)O)c3ccccc3c2=O)c(C)n1-c1ccc(OC(F)F)cc1,-66*,-20%,·,·
Cn1c(=O)c(Nc2ccc(O)cc2)c2c3c(cccc31)C(=O)c1ccccc1-2,-61*,-11%,-29%,-4%
CC(=O)Nc1ccc(S(=O)(=O)Nc2nc3ccc(C)cc3s2)cc1,43,108%,5%,9%
CC(=O)Nc1ccc2c(c1)nc1n2CCN(C(C)c2ccccc2)C1 (stereo not given),27,-8%,?,-5%[46.1 µM]
CCCC/C(C)=N/NC(=O)CN(c1ccc(Br)cc1)S(=O)(=O)c1ccccc1,-16,-11%,6%,2%
CN(C)S(=O)(=O)c1cccc(NC(=O)CCc2nc3sc4c(c3c(=O)[nH]2)CCCC4)c1,-67*,?,·,·
